Test results published in PubChem BioAssay (EPA / NIEHS).
Calls of active or inactive are those of the source. The calls were made as follows: active = hit-call score of the fitted dose curve at least 0.9, where 1 is the maximum; inactive = score below 0.9.

Legend:
Conditions in all cases: mRNA level, 48 h; actives raise or lower the signal
CYP4A11 (gene 1579) = assay: LTEA_HepaRG_CYP4A11: Life Technologies and Expression Analysis (LTEA) Assay for CYP4A11 using HepaRG (AID 2283486)
Procedure, shortened: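 HepaRG, 48 h chem exposure, 8 conc (100 uM top, half-log), 0.5% DMSO vehicle; qRT-PCR readout, housekeeping-gene normalized; bidirectional curve fit vs DMSO baseline.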

[1] = read-out: Cytochrome P450 3A4 (Homo sapiens) (UniProt P08684); assay: LTEA_HepaRG_CYP3A4: Life Technologies and Expression Analysis (LTEA) Assay for CYP3A4 using HepaRG (AID 2283487)
Procedure, shortened: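 Differentiated HepaRG cells, plated 48 h, then dosed 48 h in serum-free induction medium with 0.5% DMSO, 8 half-log concentrations up to 100 uM, duplicate. CYP3A4 mRNA by qRT-PCR, normalized to ACTB/GAPDH/POLR2A; bidirectional fit versus DMSO.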

[2] = read-out: DNA damage-inducible transcript 3 (DDIT3), DDIT3 (gene 1649); assay: LTEA_HepaRG_DDIT3: Life Technologies and Expression Analysis (LTEA) Assay for DNA damage-inducible transcript 3 (DDIT3) using HepaRG (AID 2283488)
Procedure, shortened: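 Eight-point concentration-response (100 uM highest, half-log dilutions) in HepaRG, 48 h, duplicate wells. Endpoint: qRT-PCR mRNA, normalized (ACTB, GAPDH, POLR2A), bidirectional fitting with DMSO as baseline.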

[3] = read-out: Pro-epidermal growth factor (Homo sapiens) (UniProt P01133); assay: LTEA_HepaRG_EGF: Life Technologies and Expression Analysis (LTEA) Assay for Epidermal growth factor (EGF) using HepaRG (AID 2283489)
Procedure, shortened: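 HepaRG, 48 h dosing, 100 uM top, half-log x8, 0.5% DMSO. Readout: TaqMan qRT-PCR (Fluidigm array), housekeeping-normalized. Gain or loss of signal fit vs DMSO.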

[4] = read-out: Early growth response protein 1 (EGR1) transcription factor, EGR1 (gene 1958); assay: LTEA_HepaRG_EGR1: Life Technologies and Expression Analysis (LTEA) Assay for Early growth response protein 1 (EGR1) transcription factor using HepaRG (AID 2283490)
Procedure, shortened: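 EGR1 expression change in human HepaRG after 48 h chemical exposure, assessed by housekeeping-normalized qRT-PCR; concentration-response up to 100 uM, fitted in both directions against DMSO controls.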

[5] = read-out: Ezrin (EZR), EZR (gene 7430); assay: LTEA_HepaRG_EZR: Life Technologies and Expression Analysis (LTEA) Assay for Ezrin (EZR) using HepaRG (AID 2283491)
Procedure, shortened: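 EZR transcript levels came from Fluidigm qRT-PCR and were normalized to three housekeeping genes after 48 h chemical exposure of HepaRG cells. Dosing used an 8-point half-log series with a 100 uM top concentration in 0.5% DMSO, tested in duplicate; both directions were fitted versus vehicle.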

[6] = read-out: Cytochrome P450 3A7 (Homo sapiens) (UniProt P24462); assay: LTEA_HepaRG_CYP3A7: Life Technologies and Expression Analysis (LTEA) Assay for CYP3A7 using HepaRG (AID 2283492)
Procedure, shortened: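 Human HepaRG liver cells, 48 h post-plating, switched to serum-free induction medium and exposed in duplicate for 48 h. Dosing: 100 uM top, half-log dilutions, 8 points, 0.5% DMSO vehicle. Read-out: CYP3A7 mRNA, gain or loss fitted against DMSO baseline.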

CYP3A5 (gene 1577) = assay: LTEA_HepaRG_CYP3A5: Life Technologies and Expression Analysis (LTEA) Assay for CYP3A5 using HepaRG (AID 2283493)
Procedure, shortened: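 Readout was CYP3A5 mRNA by qRT-PCR. HepaRG cultures were exposed for 48 h in serum-free induction medium to chemicals at up to 100 uM, and responses were fitted in both directions relative to DMSO vehicle.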

[7] = read-out: Fatty Acid-Binding Protein 1 (FABP1), FABP1 (gene 2168); assay: LTEA_HepaRG_FABP1: Life Technologies and Expression Analysis (LTEA) Assay for Fatty Acid-Binding Protein 1 (FABP1) using HepaRG (AID 2283494)
Procedure, shortened: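 Values reflect bidirectional concentration-response fitting of FABP1 mRNA change against 0.5% DMSO controls. Human HepaRG cultures received eight half-log doses (top 100 uM) for 48 h; expression quantified by TaqMan qRT-PCR with housekeeping-gene normalization.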

[8] = read-out: Cytochrome P450 4A22 (Homo sapiens) (UniProt Q5TCH4); assay: LTEA_HepaRG_CYP4A22: Life Technologies and Expression Analysis (LTEA) Assay for Cytochrome P450 4A22 (CYP4A22) using HepaRG (AID 2283495)
Procedure, shortened: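 Readout is CYP4A22 transcript induction or loss, quantified by qRT-PCR and normalized to ACTB, GAPDH and POLR2A. Human HepaRG cells receive test chemicals for 48 h at eight half-log concentrations from 100 uM in 0.5% DMSO.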

[9] = read-out: Cytochrome P450 7A1 (Homo sapiens) (UniProt P22680); assay: LTEA_HepaRG_CYP7A1: Life Technologies and Expression Analysis (LTEA) Assay for Cytochrome P450 7A1 (CYP7A1) using HepaRG (AID 2283496)
Procedure, shortened: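 Using 0.5% DMSO as vehicle and baseline, chemicals were tested in duplicate over an 8-point range from 100 uM on HepaRG cells for 48 h; qRT-PCR signals were normalised to ACTB, GAPDH and POLR2A.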

[10] = read-out: Glutathione S-Transferase (GSTA2), GSTA2 (gene 2939); assay: LTEA_HepaRG_GSTA2: Life Technologies and Expression Analysis (LTEA) Assay for Glutathione S-Transferase (GSTA2) using HepaRG (AID 2283497)
Procedure, shortened: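 Oxidative-stress marker GSTA2 is quantified by TaqMan qRT-PCR in HepaRG cultures treated 48 h across an eight-point range to 100 uM. Expression is normalized to endogenous controls and compared with 0.5% DMSO vehicle.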

[11] = read-out: Glutamate-cysteine ligase catalytic (GCLC), GCLC (gene 2729); assay: LTEA_HepaRG_GCLC: Life Technologies and Expression Analysis (LTEA) Assay for Glutamate-cysteine ligase catalytic (GCLC) using HepaRG (AID 2283498)
Procedure, shortened: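 Oxidative-stress marker GCLC is measured as mRNA change in human HepaRG liver cells after 48 h chemical treatment in 0.5% DMSO, eight concentrations from 100 uM. Activity is fitted bidirectionally against vehicle.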

[12] = read-out: growth arrest and DNA damage 45 (GADD45G), GADD45G (gene 10912); assay: LTEA_HepaRG_GADD45G: Life Technologies and Expression Analysis (LTEA) Assay for growth arrest and DNA damage 45 (GADD45G) using HepaRG (AID 2283499)
Procedure, shortened: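 Gain or loss of GADD45G mRNA, quantified by TaqMan qRT-PCR against three housekeeping genes, is fitted in both directions relative to 0.5% DMSO. Human HepaRG cultures receive test chemical for 48 h at up to 100 uM.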

[13] = read-out: Glutamate-cysteine ligase regulatory (GCLM), GCLM (gene 2730); assay: LTEA_HepaRG_GCLM: Life Technologies and Expression Analysis (LTEA) Assay for Glutamate-cysteine ligase regulatory (GCLM) using HepaRG (AID 2283500)
Procedure, shortened: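 In this multiplexed HepaRG gene-expression assay, GCLM mRNA change after 48 h treatment (8 concentrations, max 100 uM) was scored against DMSO by bidirectional curve fitting.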

[14] = read-out: Glutathione S-transferase M3 (GSTM3), GSTM3 (gene 2947); assay: LTEA_HepaRG_GSTM3: Life Technologies and Expression Analysis (LTEA) Assay for Glutathione S-transferase M3 (GSTM3) using HepaRG (AID 2283501)
Procedure, shortened: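 HepaRG, plated 48 h, then serum-free induction medium; test chemical 48 h, duplicate; 100 uM top, half-log x8, 0.5% DMSO. Read-out: GSTM3 mRNA (TaqMan qRT-PCR, Fluidigm array). Bidirectional fit vs DMSO.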

[15] = read-out: Heat shock 70 kDa protein 1 (HSPA1A), gene 3303; assay: LTEA_HepaRG_HSPA1A: Life Technologies and Expression Analysis (LTEA) Assay for Heat shock 70 kDa protein 1 (HSPA1A) using HepaRG (AID 2283502)
Procedure, shortened: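 An oxidative-stress marker readout: HepaRG cells treated 48 h in duplicate with an eight-point series (highest 100 uM) had HSPA1A mRNA quantified by TaqMan qRT-PCR. Activity was fitted in both directions using 0.5% DMSO as baseline.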

[16] = read-out: Hypoxia-inducible factor 1-alpha (Homo sapiens) (UniProt Q16665); assay: LTEA_HepaRG_HIF1A: Life Technologies and Expression Analysis (LTEA) Assay for Hypoxia-inducible factor 1 (HIF1A) Trancription factor using HepaRG (AID 2283503);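 also: HIF1A transcript by TaqMan qRT-PCR normalized to ACTB GAPDH and POLR2A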
Procedure, shortened: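 Gain- or loss-of-signal HIF1A mRNA changes are fitted against a DMSO baseline. HepaRG cultures receive eight concentrations, highest 100 uM, for 48 h in serum-free induction medium with 0.5% DMSO.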

[17] = read-out: 3-Hydroxy-3-Methylglutaryl-CoA Synthase 2 (HMGCS2), HMGCS2 (gene 3158); assay: LTEA_HepaRG_HMGCS2: Life Technologies and Expression Analysis (LTEA) Assay for 3-Hydroxy-3-Methylglutaryl-CoA Synthase 2 (HMGCS2) using HepaRG (AID 2283504)
Procedure, shortened: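 HepaRG, plated 48 h then switched to serum-free induction media; cmpd 8-pt, max 100 uM, 1/2-log, 0.5% DMSO, n=2, 48 h. HMGCS2 mRNA by Fluidigm TaqMan qRT-PCR, ACTB/GAPDH/POLR2A norm; bidirectional fit vs DMSO.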

HGF (gene 3082) = assay: LTEA_HepaRG_HGF: Life Technologies and Expression Analysis (LTEA) Assay for Hepatocyte Growth Facto (HGF) using HepaRG (AID 2283505)
Procedure, shortened: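 Read-out is HGF transcript level by qRT-PCR, normalized to three housekeeping genes, fitted bidirectionally against 0.5% DMSO vehicle. Human HepaRG cells received test chemicals for 48 h at up to 100 uM.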

Measured: outcome

Hypoxia-inducible factor 1-alpha (Homo sapiens), sequence (Q16665 whole entry, looked up): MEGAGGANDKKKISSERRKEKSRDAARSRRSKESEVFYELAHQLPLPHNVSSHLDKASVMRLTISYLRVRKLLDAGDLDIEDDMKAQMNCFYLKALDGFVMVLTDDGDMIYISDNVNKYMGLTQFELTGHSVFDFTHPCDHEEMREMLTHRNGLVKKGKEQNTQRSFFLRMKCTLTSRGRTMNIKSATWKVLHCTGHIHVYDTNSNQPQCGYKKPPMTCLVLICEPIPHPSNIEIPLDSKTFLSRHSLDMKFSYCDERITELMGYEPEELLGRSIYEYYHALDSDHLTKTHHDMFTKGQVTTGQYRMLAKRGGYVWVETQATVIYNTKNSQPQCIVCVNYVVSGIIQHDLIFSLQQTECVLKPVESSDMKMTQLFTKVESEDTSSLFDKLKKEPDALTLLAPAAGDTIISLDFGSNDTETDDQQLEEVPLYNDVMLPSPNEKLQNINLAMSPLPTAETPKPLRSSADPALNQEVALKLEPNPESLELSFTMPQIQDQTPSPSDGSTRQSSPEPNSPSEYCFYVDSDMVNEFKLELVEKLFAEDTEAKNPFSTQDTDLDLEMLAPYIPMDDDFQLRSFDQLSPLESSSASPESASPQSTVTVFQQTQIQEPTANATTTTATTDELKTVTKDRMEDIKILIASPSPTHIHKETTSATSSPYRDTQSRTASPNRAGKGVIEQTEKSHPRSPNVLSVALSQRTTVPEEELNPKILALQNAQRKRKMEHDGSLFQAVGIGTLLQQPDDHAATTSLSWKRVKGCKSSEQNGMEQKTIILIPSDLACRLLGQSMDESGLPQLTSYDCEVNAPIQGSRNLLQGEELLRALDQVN
Cytochrome P450 3A7 (Homo sapiens), sequence (P24462 whole entry, looked up): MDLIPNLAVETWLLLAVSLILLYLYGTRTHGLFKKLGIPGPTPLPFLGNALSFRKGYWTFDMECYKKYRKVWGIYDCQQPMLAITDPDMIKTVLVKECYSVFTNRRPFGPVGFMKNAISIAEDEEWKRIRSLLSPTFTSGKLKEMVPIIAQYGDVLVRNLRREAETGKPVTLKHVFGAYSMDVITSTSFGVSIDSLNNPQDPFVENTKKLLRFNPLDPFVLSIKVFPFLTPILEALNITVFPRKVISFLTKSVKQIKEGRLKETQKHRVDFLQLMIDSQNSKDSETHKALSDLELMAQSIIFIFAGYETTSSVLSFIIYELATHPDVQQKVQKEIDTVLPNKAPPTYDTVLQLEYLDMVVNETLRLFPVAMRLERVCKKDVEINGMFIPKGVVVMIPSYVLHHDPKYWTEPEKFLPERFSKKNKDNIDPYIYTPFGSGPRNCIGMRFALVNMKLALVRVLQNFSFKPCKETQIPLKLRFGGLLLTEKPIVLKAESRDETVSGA
Cytochrome P450 3A4 (Homo sapiens), sequence (P08684 whole entry, looked up): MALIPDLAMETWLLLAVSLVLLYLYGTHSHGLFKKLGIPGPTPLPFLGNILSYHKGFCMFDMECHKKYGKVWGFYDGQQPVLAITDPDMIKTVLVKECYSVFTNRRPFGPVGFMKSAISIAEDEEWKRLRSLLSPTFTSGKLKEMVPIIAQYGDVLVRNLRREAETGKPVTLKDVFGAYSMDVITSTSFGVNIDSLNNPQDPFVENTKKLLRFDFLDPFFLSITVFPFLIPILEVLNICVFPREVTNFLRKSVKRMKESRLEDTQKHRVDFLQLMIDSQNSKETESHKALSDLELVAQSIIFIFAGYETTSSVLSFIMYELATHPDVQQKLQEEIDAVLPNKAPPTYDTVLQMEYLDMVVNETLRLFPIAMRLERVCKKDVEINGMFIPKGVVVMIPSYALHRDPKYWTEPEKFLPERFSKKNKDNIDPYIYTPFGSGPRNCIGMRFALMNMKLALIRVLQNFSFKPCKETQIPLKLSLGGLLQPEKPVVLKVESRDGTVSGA

CCC(C)=NO
inactive: all assays above
